High-throughput results as filed in PubChem BioAssay.
PI4K2A inh – qHTS for small molecular inhibitors of PI4K2A; Phosphatidylinositol 4-kinase type 2-alpha (Homo sapiens), Q9BTU6; purified PI4K2A, ADP-Glo luminescence, 1 h; active compounds read low; activity change, negative = inhibition, % at 76.9 µM; hit rate 0.13% among 420,000; AID 1346378, 2018; in the data active = activity change below about -50%; inconclusive = mostly about -30% to -49%;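 note: -100% = wells without enzyme as full effect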
Target sequence (Q9BTU6 whole entry, looked up): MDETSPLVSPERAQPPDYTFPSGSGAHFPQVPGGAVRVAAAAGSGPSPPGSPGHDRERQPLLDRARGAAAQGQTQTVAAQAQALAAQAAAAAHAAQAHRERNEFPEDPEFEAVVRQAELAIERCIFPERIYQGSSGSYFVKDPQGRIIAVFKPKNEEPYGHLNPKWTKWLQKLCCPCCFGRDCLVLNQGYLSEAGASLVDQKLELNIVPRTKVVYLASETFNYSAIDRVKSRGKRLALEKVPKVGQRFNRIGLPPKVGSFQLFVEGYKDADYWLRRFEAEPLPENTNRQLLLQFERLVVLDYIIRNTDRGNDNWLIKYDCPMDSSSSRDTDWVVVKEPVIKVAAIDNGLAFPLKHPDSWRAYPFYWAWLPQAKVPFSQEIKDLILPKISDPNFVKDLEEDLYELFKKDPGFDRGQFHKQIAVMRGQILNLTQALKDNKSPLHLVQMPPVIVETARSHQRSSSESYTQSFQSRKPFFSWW
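PI4K2A activity was measured by ADP-Glo luminescence: enzyme (4 ug/mL stock) and phosphatidylinositol (1.2 mM stock) in Tris pH 7.5/MgCl2/EGTA/Triton X-100 buffer were reacted with ATP (300 microM stock) for one hour at ambient temperature.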
KB-3-1 cytotox – qHTS assay for MDR1-selective chemotherapeutics: Primary screen using the parental adenocarcinoma cell KB-3-1. KB-3-1 viability, CellTiter-Glo ATP luminescence, 72 h. Potency, µM (titrated, usually from 46.1 µM), usual class: cytotoxic. hit rate 1.4% among 400,000. AID 1347075, 2019; note: potency is the fitted concentration of half-maximal effect; nearly all actives have a fitted effect of over 60% in size
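72 h, 37 °C compound treatment of KB-3-1 parental cells; CellTiter-Glo added, 10 min, luminescence read. Data corrected against DMSO-only plates and normalized before curve fitting.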
Nrf2 block – Nrf2 qHTS screen for inhibitors; A549 ARE-Fluc reporter, luciferase luminescence, 18-24 h; Potency, µM (highest dose often 46 µM), for the others: at the highest dose activity change, negative = inhibition, actives largely listed as inhibitors; hit rate 2.1% among 360,000; note: potency is the fitted concentration of half-maximal effect; nearly all actives have a fitted effect of over 60% in size
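Reporter: ARE-Fluc in A549. Exposure: 18-24 h, 37 °C, 5% CO2, 5% FBS OPTI-MEM. Readouts: fluorescent cytotoxicity (CellTiter-Fluor), then luminescent Nrf2 signal after BugLite.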
A549 tox – Nrf2 qHTS screen for inhibitors: counterscreen for cytotoxicity. Potency, µM (top dose mostly 46 µM), inactives show at the highest dose activity change, negative = cytotoxicity, usual class: inhibitors. AID 504648, 2011. A549 ARE-Fluc cells, CellTiter-Fluor viability, 18-24 h. hit rate 0.16% among 390,000; note: potency is the fitted concentration of half-maximal effect
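A549 ARE-Fluc cells in 5% FBS OPTI-MEM, 5000 cells/well, rested 2 h then exposed to compounds in concentration-response for 18-24 h at 37 °C. Viability by CellTiter-Fluor fluorescence (Ex 405/Em 525) after 30 min; luciferase luminescence (BugLite, 15 min, RT) read afterwards.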
Giardia kill – Small Molecules that selectively kill Giardia lamblia: qHTS; Giardia lamblia trophozoite viability; activity change, % at 7.66 µM, hits read low; hit rate 0.15% among 340,000; AID 540267, 2011; in the data active = activity change below about -80%; inconclusive = between about -30% and that limit;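 note: parasites exposed to compound for two days anaerobically before the ATP read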
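Trophozoite viability was measured as ATP-dependent luminescence, read 15-30 min after reagent addition. Before that, parasites at 100 cells/well were exposed to compounds for 48 h, anaerobically, at 37 deg C.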
KB-V1 cytotox – qHTS assay for MDR1-selective chemotherapeutics: Primary screen using the drug-selected MDR subline cells KB-V1 | KB-V1 MDR cells viability, CellTiter-Glo, 72 h | Potency, µM (top dose mostly 46.1 µM), usual class: cytotoxic | hit rate 3.4% among 400,000; note: potency is the fitted concentration of half-maximal effect; nearly all actives have a fitted effect of over 60% in size
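Cells of the MDR subline KB-V1 are plated, dosed with compound at multiple concentrations, and incubated 72 h at 37 degrees C; CellTiter-Glo is then added and luminescence read after 10 min.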
Numbers without * were called inactive; i = inactive; ? = inconclusive; nt = no result shown. Most compounds without a hit are left out; they make up all but 5.7% or so of the library. Unless noted, calls come from the whole dose curve; as a rule, active = well fitted curve in the direction sought with a large enough effect; inconclusive = small, poorly fitted or top-dose-only effect, or another doubt; inactive = no such curve, though single readings can be large; an effect the other way counts as inactive or inconclusive. Unless noted, % is set by controls: 0 for no effect and ±100 for the full control effect.

SMILES	PI4K2A inh	KB-3-1 cytotox	Nrf2 block	A549 tox	Giardia kill	KB-V1 cytotox
Cc1ccc([N+](=O)[O-])c2cccnc12	3	i	-4%	2%	5	i
CCCn1c(=O)c(C(=O)Nc2ccccc2)c(O)c2ccccc21	-2	?	nt	12%	2	23µM*
CCOC(=O)CNC(=S)N(Cc1cccs1)C1CCCC1	6	i	13%	-1%	-20	?
CC1CCN(c2nc3c(c(=O)[nH]c(=O)n3C)n2CC(C)CSc2nnnn2-c2ccccc2)CC1 (stereo not given)	1	i	-12%	-19%	-10	3.7µM*
CCC(=O)Oc1ccc2c(c1)CC[C@@H]1[C@@H]2CC[C@@]2(C)[C@H]1C[C@@H](OC(=O)CC)[C@@H]2OC(=O)CC	2	nt	nt	nt	nt	nt
C=C(C)c1cccc(C(C)(C)NC(=O)N2CCC(C)CC2)c1	7	i	1%	-6%	13	18µM*
CCn1c(COc2ccccc2C)nnc1SCC(=O)CC(=O)Nc1ccccc1OC	-1	i	-19%	-17%	9	8.2µM*
O=C(NC(=S)Nc1cccc(S(=O)(=O)NC2=NCCC2)c1)c1cc(-c2ccco2)nc2ccccc12	-18	6.5µM*	?	-8%	-3	i
Cc1ccc(-c2n[nH]c(=S)n2C)cc1	-1	?	12%	6%	7	16µM*
COc1ccc(Br)cc1CNC(=O)CN1C(=O)c2cccnc2Oc2ccc(C)cc21	-3	i	-11%	5%	nt	i
CC1CCC2(CC1)NC(=O)N(Cc1cccc(C(F)(F)F)c1)C2=O (stereo not given)	5	i	18µM*	-1%	13	i
CC1(C(=O)Nc2ccc3c(c2)OCCO3)CCN1Cc1ccc2ccccc2c1 (stereo not given)	4	?	nt	nt	nt	21µM*
COc1ccc(N2CCN(CCNS(=O)(=O)c3c(C(C)C)cc(C(C)C)cc3C(C)C)CC2)cc1	-2	nt	nt	nt	nt	nt
COC(=O)C1=C(C)NC(=O)NC1c1ccc(OC)c(OC)c1 (stereo not given)	-1	i	nt	nt	nt	?
O/N=C/c1ccc(OCc2ccccc2)c(Cl)c1	-9	?	?	9%	-18	?
COc1ccc(S(=O)(=O)N(CC(=O)Nc2ccccc2Br)Cc2ccccc2)cc1	4	16µM*	?	-4%	nt	?
CCOc1ccc(C(C(=O)Nc2ccc(F)cc2)N(C(=O)Cn2nnc3ccccc32)C2CC2)cc1 (stereo not given)	1	i	?	-6%	-5	23µM*
CCC(C)(C)n1nnnc1C(c1cc2ccc(OC)cc2[nH]c1=O)N1CCc2ccccc21 (stereo not given)	1	i	?	?	6	i
CCc1nc(NCCCn2ccnc2)c2oc3ccccc3c2n1	-11	i	18%	1%	-10	?
N=c1c2c(n(Cc3ccc(Br)cc3)c3c1CCC3)CCCC2	-3	0.65µM*	-16%	-15%	7	i
CCc1ccc(-c2csc(NC(=O)C3CCCO3)c2C(=O)OC(C)C)cc1 (stereo not given)	-2	i	?	-17%	26	i
CCCCn1c(SCC(=O)Nc2ccc(OCC)cc2)nc2ccsc2c1=O	-2	nt	nt	2%	nt	nt
CN1CCc2c(sc(NC(=O)c3ccc([N+](=O)[O-])o3)c2C(N)=O)C1	-8	?	?	21µM*	?	?
CCn1c(SCC(=O)c2c[nH]c3ccccc23)nnc1-c1cccs1	11	16µM*	-16%	-10%	-28	?
COC(=O)C1CCN(C(=O)CCn2nnc(-c3cccs3)n2)CC1	-2	nt	nt	nt	nt	nt
SMILES	PI4K2A inh	KB-3-1 cytotox	Nrf2 block	A549 tox	Giardia kill	KB-V1 cytotox
O=C(Cc1ccccc1)Nc1sc2c(c1C(=O)Nc1cccc(Cl)c1)CCCC2	nt	nt	0%	4%	nt	nt
Cc1cc(C)nc(NC(=O)CSc2nnnn2-c2ccccc2)n1	3	i	1%	-11%	-10	21µM*
Cc1ccc(NC(=O)c2cccc(OCc3c(C)noc3C)c2)c(C)c1	4	?	?	-1%	1	?
COCC(=O)N[C@H]1C[C@@H]2O[C@H](CO)CC[C@@H]2O[C@@H]1CCc1ccc(-c2ccccc2)cc1	0	nt	nt	nt	nt	nt
O=c1c2ccccc2n(Cc2ccco2)n1[C@@H](Cc1ccccc1)Cn1cc(-c2ccc(-c3ccccc3)cc2)nn1	-22	nt	nt	nt	nt	nt
COc1ccc(N(CC(C)C)S(=O)(=O)c2nnc(NC(=O)c3cccs3)s2)cc1	-3	nt	21µM*	-14%	nt	nt
CCOC(=O)c1ccc(N2C(=O)c3[nH]nc(-c4ccc(C)cc4)c3C2c2cccs2)cc1 (stereo not given)	-1	?	23µM*	?	nt	?
Cc1ccc(OCc2ccc(C(=O)Nc3c(C)nn(Cc4c(F)c(F)c(F)c(F)c4F)c3C)o2)c([N+](=O)[O-])c1	-4	?	8.2µM*	-29%	10	i
COCCn1c(SCc2cnc(-c3ccccc3)s2)nnc1-c1ccncc1	-3	i	-28%	-8%	3	i
CC(=O)Nc1ccc(OCc2cccc(-c3nc4ccccc4c(=O)n3Cc3ccco3)c2)cc1	nt	nt	?	-15%	nt	nt
CC1CCCC(NC(=O)C2COc3ccccc3O2)C1C (stereo not given)	0	i	12%	1%	-11	13µM*
COc1ccc(NCC(=O)Nc2cccc(S(=O)(=O)N3CCCC3)c2)cc1Cl	11	i	18µM*	-21%	5	i
CCCC(=O)NC1CC(=O)N(c2ccc3c(c2)OCCO3)C1 (stereo not given)	4	nt	nt	3%	nt	nt
O=C(NC1CCCCC1)N1CCNCC1	4	i	1%	4%	-12	i
Cn1nnnc1Sc1ncnc2scc(-c3cccc(N)c3)c12	nt	nt	5%	-1%	nt	nt
O=S(=O)(c1ccc2c(c1)OCCO2)C1CCN(S(=O)(=O)c2c(F)cccc2F)CC1	nt	nt	14%	-3%	nt	nt
